Records with an inconclusive call do not appear. Calls of active or inactive are those of the source. Unless noted, the call rests on the fitted dose curve.
Experiments:
[1] = Nuclear factor erythroid 2-related factor 2/antioxidant responsive element (Nrf2/ARE) small molecule agonists: qHTS cell viability counter screen in human keratinocytes (AID 1919968; active means well fitted curve in the direction sought with a large enough effect in the repeat runs; an effect the other way counts as inactive or inconclusive; further: nearly all actives have a fitted effect of over 55% in size)
How it was run: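 Cytotoxicity was multiplexed with the Nrf2/ARE luciferase assay in the same wells. Stably transfected HaCaT keratinocytes were treated with test compounds for 23 h at 37 C. Cell viability was then measured by CellTiter-Fluor fluorescence.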

[2] = Nuclear factor erythroid 2-related factor 2/antioxidant responsive element (Nrf2/ARE) small molecule agonists: luciferase reporter gene qHTS assay in human keratinocytes (AID 1919969); further: nearly all actives have a fitted effect of over 35% in size
[3] = target: Gonadotropin-releasing hormone receptor (Homo sapiens) (UniProt P30968); experiment: Human gonadotropin-releasing hormone receptor (GnRHR) small molecule agonists, calcium flux assay in GnRHR-HEK293 cells (AID 1920063); further: nearly all actives have a fitted effect of over 35% in size
Sequence of Gonadotropin-releasing hormone receptor (Homo sapiens) (P30968 whole entry, looked up): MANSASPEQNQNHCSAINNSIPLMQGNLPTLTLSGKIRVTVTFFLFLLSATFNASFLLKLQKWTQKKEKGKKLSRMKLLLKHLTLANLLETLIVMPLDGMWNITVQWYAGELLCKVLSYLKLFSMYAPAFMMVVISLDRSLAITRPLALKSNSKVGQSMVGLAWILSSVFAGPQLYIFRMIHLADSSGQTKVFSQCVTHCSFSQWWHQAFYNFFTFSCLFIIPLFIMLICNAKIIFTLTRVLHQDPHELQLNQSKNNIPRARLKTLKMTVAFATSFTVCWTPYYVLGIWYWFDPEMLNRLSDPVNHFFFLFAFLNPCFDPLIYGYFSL
How it was run: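 Agonist activity was measured as intracellular calcium flux in HEK293 cells engineered to stably express human GnRHR. After dye loading for 1 hour at 37 C, compounds in DMSO were added and fluorescence was followed for 3 minutes.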

[4] = G protein-coupled receptor (GPCR) small molecule agonists, calcium flux assay: HEK293 wild type cell line counter screen (AID 1920065)
How it was run: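 Seed cells, incubate 18 h (37 C, 5% CO2); add calcium dye, 1 h at 37 C; pin-transfer compounds, ATP control or DMSO; read fluorescence 480/540 nm each second for 3 min.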

[5] = p53 small molecule agonists, cell-based qHTS assay with human liver microsomes (AID 1963577)
How it was run: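 Fluorescence of the beta-lactamase reporter in p53RE-bla cells, detected with LiveBLAzer substrate (2 h, room temperature, dark), served as the read-out after 16 h compound exposure at 37 C with human liver microsomes and NADPH, each 0.5 mg/mL final.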

[6] = p53 small molecule agonists, cell-based qHTS assay with rat liver microsomes (AID 1963578)
How it was run: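 Cells carrying a p53 response element–beta-lactamase reporter were plated and rested 5 h, then dosed with compound in DMSO plus rat liver microsomes and NADPH, each at 0.5 mg/mL final. After 16 h at 37 C, LiveBLAzer substrate was added for 2 h.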

[7] = p53 small molecule agonists, cell-based qHTS assay with human liver microsomes: qHTS cell viability counter screen (AID 1963579); further: nearly all actives have a fitted effect of over 45% in size
How it was run: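 Cytotoxicity counter screen: p53RE-bla, 4,000 cells/well; 5 h settle, 37 C/5% CO2; cpd + HLM 0.5 mg/mL + NADPH 0.5 mg/mL (final); 16 h, 37 C; CellTiter-Glo, 30 min RT, luminescence.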

[8] = p53 small molecule agonists, cell-based qHTS assay with rat liver microsomes: qHTS cell viability counter screen (AID 1963580); further: nearly all actives have a fitted effect of over 45% in size
How it was run: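 Rat liver microsome (0.5 mg/mL final) and NADPH (0.5 mg/mL final) co-incubation with compounds for 16 h at 37 C on HCT-116 p53RE-bla cells; cytotoxicity taken from intracellular ATP luminescence.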

[9] = p53 small molecule agonists, cell-based qHTS assay: qHTS cell viability counter screen (AID 1963581); further: nearly all actives have a fitted effect of over 45% in size
How it was run: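 Viability was counter-screened in parallel with the p53 agonist reporter by measuring intracellular ATP luminescence in the same HCT-116 p53RE-bla wells after 16 h compound treatment at 37 C.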

[10] = target: 5-hydroxytryptamine receptor 2A (Homo sapiens) (UniProt P28223); experiment: 5-hydroxytryptamine receptor 2A (HTR2A) small molecule antagonists, cell-based qHTS assay (AID 1963586); further: nearly all actives have a fitted effect of over 45% in size
Sequence of 5-hydroxytryptamine receptor 2A (Homo sapiens) (P28223 whole entry, looked up): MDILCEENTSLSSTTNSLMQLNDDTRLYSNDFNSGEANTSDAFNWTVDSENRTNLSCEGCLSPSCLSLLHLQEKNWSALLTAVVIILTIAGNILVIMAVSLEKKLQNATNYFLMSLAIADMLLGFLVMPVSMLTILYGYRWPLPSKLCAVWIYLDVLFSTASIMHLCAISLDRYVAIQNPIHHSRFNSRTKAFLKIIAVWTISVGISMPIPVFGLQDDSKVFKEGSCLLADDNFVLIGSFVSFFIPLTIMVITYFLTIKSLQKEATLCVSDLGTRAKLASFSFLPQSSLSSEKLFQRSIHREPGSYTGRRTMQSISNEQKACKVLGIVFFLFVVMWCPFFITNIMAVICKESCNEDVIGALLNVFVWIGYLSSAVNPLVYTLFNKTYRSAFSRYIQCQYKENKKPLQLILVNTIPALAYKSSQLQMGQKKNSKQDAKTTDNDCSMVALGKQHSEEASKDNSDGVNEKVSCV
How it was run: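 CHO cells stably expressing human HTR2A were plated for 18 h at 37 C, then loaded with calcium dye for 1 h. Compounds were preincubated 5 min at room temperature before DOI (4 nM solution) was added. Kinetic fluorescence was read for 3 min.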

[11] = target: 5-hydroxytryptamine receptor 2A (Homo sapiens) (UniProt P28223); experiment: 5-hydroxytryptamine receptor 2A (HTR2A) small molecule agonists, cell-based qHTS assay (AID 1963587); further: nearly all actives have a fitted effect of over 30% in size
How it was run: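 Kinetic calcium-flux fluorescence (2 min, 1 sec intervals) after compound addition in agonist mode. HTR2A-CHO cells were cultured 18 h, then dye-loaded 1 h at 37 C.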

[12] = target: Muscarinic acetylcholine receptor M1 (Homo sapiens) (UniProt P11229); experiment: Cholinergic receptor muscarinic 1 (CHRM1) small molecule antagonists, cell-based qHTS assay (AID 1963588); further: nearly all actives have a fitted effect of over 40% in size
Sequence of Muscarinic acetylcholine receptor M1 (Homo sapiens) (P11229 whole entry, looked up): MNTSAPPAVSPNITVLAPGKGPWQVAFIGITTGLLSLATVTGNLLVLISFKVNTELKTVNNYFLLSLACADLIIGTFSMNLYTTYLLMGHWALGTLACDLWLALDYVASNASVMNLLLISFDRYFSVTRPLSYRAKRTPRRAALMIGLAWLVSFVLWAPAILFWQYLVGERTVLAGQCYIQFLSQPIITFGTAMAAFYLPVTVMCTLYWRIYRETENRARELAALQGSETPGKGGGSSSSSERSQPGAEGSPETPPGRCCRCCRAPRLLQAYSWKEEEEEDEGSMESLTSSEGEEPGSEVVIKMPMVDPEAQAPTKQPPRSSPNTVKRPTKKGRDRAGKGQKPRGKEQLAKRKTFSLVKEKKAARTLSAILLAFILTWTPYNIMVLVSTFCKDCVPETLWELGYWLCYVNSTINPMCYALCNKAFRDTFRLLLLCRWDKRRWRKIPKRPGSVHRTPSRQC
How it was run: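 Compounds were tested at 15 concentrations in three independent runs. Dye-loaded CHRM1-CHO cells were exposed 5 min at room temperature before stimulation by acetylcholine added at 50nM. Intracellular calcium was read kinetically on FDSS for 3 min.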

[13] = target: Muscarinic acetylcholine receptor M1 (Homo sapiens) (UniProt P11229); experiment: Cholinergic receptor muscarinic 1 (CHRM1) small molecule agonists, cell-based qHTS assay (AID 1963589); further: nearly all actives have a fitted effect of over 35% in size
How it was run: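 Cells were plated and incubated 18 h at 37 C/5% CO2, loaded with calcium dye for 1 h at 37 C, then treated with compounds in DMSO. Fluorescence was recorded kinetically at 1 sec intervals.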

[14] = cAMP Responsive Elements (CRE) small molecule agonists, cell-based qHTS assay (AID 1963590)
How it was run: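 Cells carrying a CRE-driven beta-lactamase reporter (HEK 293T) are seeded, incubated overnight (18 h), and treated with test compounds for 3 h at 37 C; reporter activity is then detected with a FRET substrate after 2 h at room temperature.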

[15] = cAMP Responsive Elements (CRE) small molecule antagonists, cell-based qHTS assay (AID 1963591; active means well fitted inhibition curve with a large enough effect in the signal ratio in the repeat runs, not every such curve was filed as active; the % refers to the signal ratio)
How it was run: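 Cells (CRE-bla HEK 293T, DMEM with 10% dialyzed FBS and 25 mM HEPES) are seeded and incubated 18 h. Compounds are added with NKH477 agonist at 0.25 uM final for 3 h, then FRET substrate for 2 h.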

[16] = target: Beta-2 adrenergic receptor (Homo sapiens) (UniProt P07550); experiment: Adrenergic beta2 receptor (ADRB2) small molecule antagonists, cell-based qHTS assay (AID 1963592); further: series mostly up to about 92 µM; nearly all actives have a fitted effect of over 50% in size
Sequence of Beta-2 adrenergic receptor (Homo sapiens) (P07550 whole entry, looked up): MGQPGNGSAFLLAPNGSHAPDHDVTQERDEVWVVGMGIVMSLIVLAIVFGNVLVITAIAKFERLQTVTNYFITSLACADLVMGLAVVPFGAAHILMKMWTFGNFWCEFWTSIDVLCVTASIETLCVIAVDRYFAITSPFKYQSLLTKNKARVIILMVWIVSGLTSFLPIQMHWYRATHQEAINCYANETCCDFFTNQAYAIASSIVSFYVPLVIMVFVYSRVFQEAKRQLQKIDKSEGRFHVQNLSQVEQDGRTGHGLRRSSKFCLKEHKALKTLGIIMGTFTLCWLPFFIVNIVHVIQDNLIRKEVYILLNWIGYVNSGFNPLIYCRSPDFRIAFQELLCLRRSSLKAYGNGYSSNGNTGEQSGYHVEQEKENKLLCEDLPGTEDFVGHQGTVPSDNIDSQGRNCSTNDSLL
How it was run: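 Assay format: CHO-ADRB2 cells, 18-20hr seeding at 37C/5% CO2, then compound plus 1nM isoproterenol agonist mix for 0.5hr RT. Homogeneous time-resolved fluorescence cAMP detection after 1hr, expressed as 665/615 nm ratio.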

[17] = target: D(2) dopamine receptor (Homo sapiens) (UniProt P14416); experiment: Dopamine D2 receptor (DRD2) small molecule agonists, cell-based qHTS assay (AID 1963594); further: nearly all actives have a fitted effect of over 35% in size
Sequence of D(2) dopamine receptor (Homo sapiens) (P14416 whole entry, looked up): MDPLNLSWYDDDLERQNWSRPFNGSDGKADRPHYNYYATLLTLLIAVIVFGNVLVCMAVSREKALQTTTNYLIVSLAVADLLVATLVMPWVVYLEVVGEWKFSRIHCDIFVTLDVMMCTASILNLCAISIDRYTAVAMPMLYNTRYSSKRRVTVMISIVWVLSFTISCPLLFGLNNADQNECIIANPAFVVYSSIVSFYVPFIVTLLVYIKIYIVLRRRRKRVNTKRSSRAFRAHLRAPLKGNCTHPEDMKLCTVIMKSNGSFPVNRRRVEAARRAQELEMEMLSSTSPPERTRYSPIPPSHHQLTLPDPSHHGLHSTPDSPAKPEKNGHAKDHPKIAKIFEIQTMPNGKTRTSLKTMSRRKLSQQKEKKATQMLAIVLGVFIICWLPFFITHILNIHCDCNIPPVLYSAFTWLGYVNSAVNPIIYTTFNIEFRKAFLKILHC
How it was run: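 cAMP accumulation in DRD2-HEK293 cells measured by HTRF after 1 h detection; compounds added 10 min before NKH477 (200nM […]) forskolin-analogue stimulation, 30 min at room temperature, with Ro20-1724 present at 0.1 mM final.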

[18] = target: D(2) dopamine receptor (Homo sapiens) (UniProt P14416); experiment: Dopamine D2 receptor (DRD2) small molecule antagonists, cell-based qHTS assay (AID 1963595; active means well fitted inhibition curve with a large enough effect in the signal ratio in the repeat runs, with a control signal flat; the % refers to the signal ratio)
How it was run: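 HTRF cAMP read-out at 665 and 620 nm emission (340 nm excitation). Antagonist mode: compounds were tested against 12 nM quinpirole in DRD2-HEK293 cells, with 200 nM NKH477 raising cAMP and 0.1 mM Ro20-1724 blocking its breakdown.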

[19] = target: KiSS-1 receptor (Homo sapiens) (UniProt Q969F8); experiment: Human kisspeptin (KISS1R) small molecule agonists, calcium flux assay in KISS1R-HEK293 cells (AID 1920064; active means well fitted curve in the direction sought with a large enough effect in the repeat runs; an effect the other way counts as inactive or inconclusive)
Sequence of KiSS-1 receptor (Homo sapiens) (Q969F8 whole entry, looked up): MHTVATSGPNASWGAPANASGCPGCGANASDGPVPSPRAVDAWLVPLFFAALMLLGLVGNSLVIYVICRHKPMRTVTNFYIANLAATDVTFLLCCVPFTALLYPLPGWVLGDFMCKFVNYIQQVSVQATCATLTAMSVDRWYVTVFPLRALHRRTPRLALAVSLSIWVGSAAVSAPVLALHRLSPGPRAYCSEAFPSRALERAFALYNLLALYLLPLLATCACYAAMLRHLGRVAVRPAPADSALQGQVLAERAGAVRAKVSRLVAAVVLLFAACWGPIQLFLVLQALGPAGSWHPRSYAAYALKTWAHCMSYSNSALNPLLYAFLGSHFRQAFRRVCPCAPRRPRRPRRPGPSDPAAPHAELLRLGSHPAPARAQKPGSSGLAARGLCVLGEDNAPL
How it was run: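 Agonist activity is monitored as intracellular calcium rise in engineered HEK293 cells carrying human KISS1R. Cells are dye-loaded for 1 h at 37 C before compound addition, and fluorescence is recorded for 3 min.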

[20] = target: Beta-2 adrenergic receptor (Homo sapiens) (UniProt P07550); experiment: Adrenergic beta2 receptor (ADRB2) small molecule agonists, cell-based qHTS assay (AID 1963593);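 further: CHO cells stably overexpressing human ADRB2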
How it was run: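 CHO cells stably over-expressing ADRB2 were plated overnight at 37C, then dosed with compounds plus a stimulation mix containing 100uM IBMX and 25uM Ro-20-1724 for 0.5hr at room temperature. cAMP was measured by HTRF competition, 1hr.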

Measured: Potency

CC(CCO)CC(C)(C)C (configuration not stated)
inactive: [1] | [2] | [3] | [4] | [5] | [6] | [7] | [8] | [9] | [10] | [11] | [12] | [13] | [14] | [15] | [16] | [17] | [18]

CCOCCOCCO
inactive: [1] | [2] | [3] | [19] | [5] | [6] | [7] | [11] | [12] | [13] | [14] | [15] | [16] | [17] | [18]

Nc1ccc(O)c(C(=O)O)c1
inactive: [1] | [2] | [3] | [4] | [5] | [6] | [7] | [8] | [9] | [10] | [11] | [12] | [13] | [14] | [15] | [16] | [17] | [18]

CC(=O)C(=O)O
inactive: [1] | [2] | [3] | [19] | [6] | [7] | [9] | [10] | [11] | [13] | [14] | [15] | [16] | [20] | [17] | [18]

CN(C)C
inactive: [1] | [2] | [3] | [4] | [5] | [6] | [7] | [8] | [9] | [10] | [11] | [12] | [13] | [14] | [15] | [16] | [17] | [18]

c1cc(-c2ccncc2)ccn1
inactive: [1] | [2] | [3] | [4] | [5] | [6] | [7] | [8] | [9] | [10] | [11] | [12] | [13] | [14] | [15] | [20] | [17] | [18]

CC1(C)OC(=O)NC1=O
inactive: [1] | [2] | [3] | [4] | [5] | [6] | [7] | [8] | [9] | [10] | [11] | [12] | [13] | [14] | [15] | [16] | [20] | [17] | [18]
